In PubChem BioAssay (EPA / NIEHS):
Records with an inconclusive call do not appear. Active and inactive are the calls of the source. Rule for the calls, unless noted: active = hit-call score of the fitted dose curve at least 0.9, where 1 is the maximum; inactive = score below 0.9.

Assays:
[1] = CCTE_Shafer_MEA_dev_per_burst_spike_percent: CCTE's Neural Network Formation Assay for Percent of Spikes in a Burst, Shafer Lab (AID 2284032)
Summary of the method: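 Value is trapezoidal AUC over recordings on days 5, 7, 9 and 12 of the well-mean fraction of spikes falling in single-electrode bursts; rat cortical cultures exposed continuously from plating, treatment renewed DIV 5 and 9, fitted downward against DMSO.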

[2] = CCTE_Shafer_MEA_dev_active_electrodes_number: CCTE's Neural Network Formation Assay for Number of Active Electrodes, Shafer Lab (AID 2284040; active = hit-call score of the fitted dose curve at least 0.9, where 1 is the maximum)
Summary of the method: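 Developing rat cortical networks on MEAs, exposed DIV 0–12. Value is the AUC of active-electrode counts (≥5 spikes/min) from days 5, 7, 9, 12, relative to DMSO.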

[3] = CCTE_Shafer_MEA_dev_per_burst_interspike_interval: CCTE's Neural Network Formation Assay for Burst Interspike Interval, Shafer Lab (AID 2284044)
Summary of the method: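 Spontaneous activity of maturing rat cortical networks is recorded on DIV 5, 7, 9 and 12 under chronic compound exposure beginning at plating. Endpoint: burst interspike interval well-mean, collapsed into trapezoidal AUC and fitted in the negative direction relative to DMSO.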

[4] = CCTE_Shafer_MEA_dev_burst_duration_mean: CCTE's Neural Network Formation Assay for Mean Burst Duration, Shafer Lab (AID 2284045)
Summary of the method: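 Rat cortical cultures, 1.5 x 10^5 cells/well with laminin drop; continuous dosing days 0–12, media plus treatment refreshed DIV 5, 9. AxIS adaptive spike detection; mean single-electrode burst duration, AUC over four recordings, negative direction vs DMSO.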

[5] = CCTE_Shafer_MEA_dev_interburst_interval_mean: CCTE's Neural Network Formation Assay for Mean Interburst Interval, Shafer Lab (AID 2284046);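 note: well-mean interburst interval of bursting electrodes as AUC over four recording days; curve fitted for decrease in interburst interval relative to DMSO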
Summary of the method: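 Rat cortical neurons, 1.5 x 10^5 cells/well, 48-well MEA; compound from day 0 through DIV 12, media and treatment renewed DIV 5/9. Recordings DIV 5, 7, 9, 12; well-mean interburst interval → trapezoidal AUC, loss direction vs DMSO.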

[6] = CCTE_Shafer_MEA_dev_inter_network_spike_interval_mean: CCTE's Neural Network Formation Assay for Mean Inter-network Spike Interval, Shafer Lab (AID 2284047)
Summary of the method: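 Primary rat cortical neurons on PEI-coated 48-well MEAs (16 electrodes/well) were exposed from plating day 0 to DIV 12, with dosing renewed at DIV 5 and 9. Recordings at DIV 5, 7, 9, 12 were collapsed by trapezoidal AUC, loss-of-signal fit vs DMSO.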

[7] = CCTE_Shafer_MEA_dev_network_spike_number: CCTE's Neural Network Formation Assay for Number of Network Spikes, Shafer Lab (AID 2284048);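 note: synchronized bursts across electrodes counted on days 5 7 9 12 and integrated as AUC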
Summary of the method: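 Rat cortical primary cultures on 48-well MEA (16 electrodes/well); continuous exposure DIV 0–12, full medium and treatment exchange DIV 5, 9. Readout: network spike count, AxIS adaptive detection, recordings DIV 5/7/9/12 collapsed to AUC; loss-of-signal fit, DMSO baseline.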

[8] = CCTE_Shafer_MEA_dev_network_spike_peak: CCTE's Neural Network Formation Assay for Mean Number of Electrodes in Network Spike, Shafer Lab (AID 2284049)
Summary of the method: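 Network-spike peak electrode count from recordings on days 5, 7, 9 and 12 was combined as trapezoidal area under the curve. Rat cortical cultures were treated continuously from plating, with compound renewed at each feed (DIV 5, 9); fits versus DMSO.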

[9] = CCTE_Shafer_MEA_dev_spike_duration_mean: CCTE's Neural Network Formation Assay for Mean Spike Duration, Shafer Lab (AID 2284051);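 note: mean network spike duration pooled as area under curve over DIV 5 to 12 recordings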
Summary of the method: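 Rat cortical primary cultures, 48-well MEA (16 electrodes/well); compound from plating, renewed DIV 5, 9. Network spike duration (AxIS adaptive detector) recorded DIV 5/7/9/12, combined as trapezoidal AUC; loss direction vs DMSO.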

[10] = CCTE_Shafer_MEA_dev_network_spike_duration_std: CCTE's Neural Network Formation Assay for Standard Deviation of Network Spike Duration, Shafer Lab (AID 2284052);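 note: area under curve of spike duration SD across recording days 5 to 12; hits are decreases in network spike duration SD versus DMSO vehicle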
Summary of the method: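 Rat cortical cultures, 1.5 x 10^5 cells/well, exposed continuously from plating to DIV 12 with media/compound renewal at DIV 5, 9. Spontaneous activity recorded DIV 5/7/9/12, AxIS adaptive spike detector; AUC across days; negative direction vs DMSO.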

[11] = CCTE_Shafer_MEA_dev_per_network_spike_spike_number_mean: CCTE's Neural Network Formation Assay for Mean Number of Spikes in a Network Spike, Shafer Lab (AID 2284053)
Summary of the method: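 Rat cortical primary cultures on 48-well MEA; compound from day 0, re-dosed with full media change DIV 5, 9. Recorded DIV 5, 7, 9, 12; spikes in 0.05 s window at network-spike peak ÷ total network spikes; AUC; loss vs DMSO.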

[12] = CCTE_Shafer_MEA_dev_per_network_spike_spike_percent: CCTE's Neural Network Formation Assay for Percent of Spikes in a Network Spike, Shafer Lab (AID 2284054)
Summary of the method: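 Read-out: percent of spikes falling in a 0.05 s window at network-spike peak, from spontaneous MEA recordings on days 5, 7, 9 and 12; trapezoidal AUC; loss of signal versus DMSO. Rat cortical cultures, compound present throughout.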

[13] = CCTE_Shafer_MEA_dev_mutual_information_norm: CCTE's Neural Network Formation Assay for Mutual Information Normalization, Shafer Lab (AID 2284091)
Summary of the method: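 Neurons from rat cortex were seeded at 1.5 x 10^5 cells/well onto PEI-coated MEAs in a laminin drop, then exposed to compound from day 0 for twelve days. Network recordings on four days gave mutual information, summarised by AUC relative to DMSO.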

[14] = CCTE_Shafer_MEA_dev_correlation_coefficient_mean: CCTE's Neural Network Formation Assay for Mean Correlation Coefficient, Shafer Lab (AID 2284093)
Summary of the method: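 Rat cortical cultures, 1.5 x 10^5 cells/well, dosed from day 0 for 12 days. Spontaneous spikes recorded DIV 5/7/9/12; electrode-pair correlation coefficients averaged, AUC taken. Fit in loss direction vs DMSO.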

[15] = IUF_NPC1b_proliferation_BrdU_72hr: Leibniz Research Institute for Environmental Medicine (IUF) 72-hour Neural Progenitor Cell Bromodeoxyuridine (BrdU) Proliferation Assay (NPC1b) (AID 2284207)
Summary of the method: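 Luminescent BrdU ELISA measured DNA synthesis during the last 16 h of a 72 h exposure of primary human neural progenitor spheres grown with EGF and FGF. Signal was fitted relative to DMSO controls.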

[16] = IUF_NPC1a_proliferation_area_72hr: Leibniz Research Institute for Environmental Medicine (IUF) 72-hour Neural Progenitor Cell Proliferation Area Assay (NPC1a) (AID 2284208)
Summary of the method: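 Measured in 3D suspension: each well held one primary hNPC sphere grown with EGF and FGF at pH 7.2-7.6. Compound stayed on for 72 h, then area was imaged; spheres lacking growth factors defined reduced proliferation.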

[17] = IUF_NPC1_viability_72hr: Viability Assessment at 72 hours in the Leibniz Research Institute for Environmental Medicine (IUF) Neural Progenitor Cell Proliferation Assay (NPC1) (AID 2284209)
Summary of the method: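 Alamar blue fluorescence (RFU) after 72 h exposure, normalized to DMSO baseline. hNPC spheres from GW 16-19 fetal cortex, single sphere per well in growth-factor medium; no compound renewal.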

[18] = CCTE_Mundy_HCI_Cortical_Synap_Neur_Matur_NeuriteSpotCountPerNeuriteLength: CCTE's Synaptogenesis and Neurite Maturation Assay in rat cortical cells for Neurite Spot Count per Neurite Length, Mundy Lab (AID 2284210)
Summary of the method: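 Read-out: synaptophysin puncta counted along MAP2-stained neurites, normalised to neurite length, by automated high-content imaging. Rat cortical cells; AraC DIV 5; chemical dosing DIV 7; termination DIV 12. DMSO baseline.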

[19] = CCTE_Mundy_HCI_Cortical_Synap_Neur_Matur_BPCount: CCTE's Synaptogenesis and Neurite Maturation Assay in rat cortical cells for Branch Point Count, Mundy Lab (AID 2284211)
Summary of the method: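 In this multiplexed morphology assay, cortical cells from rat receive chemicals at DIV 7 and are fixed at DIV 12, then immunostained and imaged; branch points are counted, with DMSO as baseline.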

[20] = CCTE_Mundy_HCI_Cortical_NOG_NeuriteCount: CCTE's Neurite Outgrowth Assay in rat cortical cells for Neurite Count, Mundy Lab (AID 2284212);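 note: cells fixed about two days after chemical exposure began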
Summary of the method: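 Rat cortical primary cells; compound added 2 h post-plating, 1/10 dilution of working solution. Anti-betaIII-tubulin/AF488 ICC; ArrayScan neurite count vs DMSO.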

[21] = CCTE_Mundy_HCI_Cortical_NOG_NeuriteLength: CCTE's Neurite Outgrowth Assay in rat cortical cells for Neurite Length, Mundy Lab (AID 2284213)
Summary of the method: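 First, rat primary cortical cells were plated and, 2 h later, given test chemical as a 1/10 dilution. Finally, βIII-tubulin immunostaining enabled automated imaging of neurite length.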

[22] = CCTE_Mundy_HCI_Cortical_Synap_Neur_Matur_NeuriteLength: CCTE's Synaptogenesis and Neurite Maturation Assay in rat cortical cells for Neurite Length, Mundy Lab (AID 2284214)
Summary of the method: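 Read-out: high-content imaging of MAP2-labelled neurites, with synaptophysin and Hoechst co-stain, in rat cortical cultures fixed at DIV 12. Activity fitted in positive direction relative to DMSO baseline.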

Measured: AC50

CC(C)c1nn(C(=O)NC(C)(C)C)c(=O)n1N
active: [15] 2.01 µM
inactive: all other assays above
